# According to PubChem BioAssay (NCI):
# Compounds without any hit were thinned out: in the full panel of roughly 83,000, 20% have a hit.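 Cell lines were cultured in 96-well plates, exposed to a single compound concentration, and assessed for percent growth 48 hours later.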 Unmarked numbers belong to inactive results. The source made the active and inactive calls. How the source made its calls: active means growth percent below 10; inactive means the rest.
# Columns and labels:
# Test in all cases: NCI-60 one-dose screen, 48 h (100 = growth as untreated, 0 = no growth, -100 = all killed)
# Conditions in all cases: 10 µM
# HCT-15 colon = system: HCT-15 colon
# HT29 colon = system: HT29 colon
# SNB-75 CNS = system: SNB-75 CNS
# SNB-19 CNS = system: SNB-19 CNS
# U251 CNS = system: U251 CNS
# PC-3 prostate = system: PC-3 prostate
# SK-MEL-5 melanoma = system: SK-MEL-5 melanoma
# UACC-62 melanoma = system: UACC-62 melanoma
# SK-MEL-28 melanoma = system: SK-MEL-28 melanoma
# LOX IMVI melanoma = system: LOX IMVI melanoma
SMILES,growth (HCT-15 colon) [%],growth (HT29 colon),growth (SNB-75 CNS) [%],growth (SNB-19 CNS) [%],growth (U251 CNS) [%],growth (PC-3 prostate) [%],growth (SK-MEL-5 melanoma) [%],growth (UACC-62 melanoma) [%],growth (SK-MEL-28 melanoma),growth (LOX IMVI melanoma)
Cc1cc(CSc2ccccc2C(=O)N2CC=C(c3ccccc3)CC2)on1,95.2,84.2%,90.3,104,98.7,82.9,97.5,90.4,98.1%,–
O=C(Nc1ccccc1)Nc1ncnc2c1ncn2-c1ccccc1,85,75.2%,41.5,57.7,48.9,–,67.7,91.8,94%,91%
Fc1ccc(C(c2ccc(F)cc2)C(Cl)Cl)cc1,104,97.7%,96.1,101,103,92.2,101,106,101%,–
CCN(CC)CCOC(=O)c1cc(OCc2ccccc2)c(OCc2ccccc2)c(OCc2ccccc2)c1,13.1,7.14% (active),72.1,56.9,18.3,49.6,63.3,–,63.2%,-16.9% (active)
CS(=O)(=O)c1nccc(-c2c(-c3cccc(OCCc4ccccc4)c3)nc3sccn23)n1,108,99.7%,98.4,92.6,99.4,86.9,–,85.9,112%,94.2%
Clc1ccc2c(c1)C(N1CCNCC1)=Nc1ccccc1O2,47.5,11.6%,16.4,67.6,41.7,40,–,30.4,-10.9% (active),39%
O=C(O)Cc1ccc(O)c(O)c1,96.4,115%,68.8,102,109,106,–,105,103%,107%
